Experimental data: PubChem BioAssay AID1645870 (National Center for Advancing Translational Sciences (NCATS), 2021)
Several values for one entry are separate records, joined by “and”; a condition that tells them apart may be missing. Identical values can stand only once. Screen size: about 59,000 compounds; about 1,500 (2.5%) were called active. Another 10% or so got no clear call; they are omitted. The call rests on the fitted dose curve; in most records, active means well fitted inhibition curve with a large enough effect; inconclusive means small, poorly fitted or top-dose-only effect; inactive means flat fitted curve, though single readings scatter. The list comes from a sample in which actives are over-represented; it also holds similar structures and randomly drawn compounds. A structure can be active in one record and inactive in another.

Target: N-terminal Xaa-Pro-Lys N-methyltransferase 1 (Homo sapiens) (UniProt Q9BV86)
Sequence (Q9BV86 whole entry, looked up): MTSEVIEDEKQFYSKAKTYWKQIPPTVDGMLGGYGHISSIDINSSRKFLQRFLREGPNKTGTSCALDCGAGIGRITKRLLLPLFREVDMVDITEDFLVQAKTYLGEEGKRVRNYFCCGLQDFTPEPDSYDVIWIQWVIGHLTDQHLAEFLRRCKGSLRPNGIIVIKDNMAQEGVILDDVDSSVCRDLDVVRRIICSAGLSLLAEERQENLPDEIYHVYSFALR
Test: Primary qHTS for Inhibitors of N-terminal methyltransferase 1 (NTMT1): MTaseGlo Assay; further: nearly all actives have a fitted effect of over 65% in size;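 on activity change, negative = inhibition: plate controls were DMSO vehicle for no effect and no enzyme for full effect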
Conditions: NTMT1 MTase-Glo SAH luminescence, purified enzyme; series mostly up to 114 µM; activity change, negative = inhibition: at the top concentration
From the text: Assay Submitter (PI): Rong Huang Ph.D.
Purdue University, West Lafayette, IN 47907
The N-terminal methytransferase 1 is the first methyltransferase that methylates protein alpha-N-amines and plays an important role in regulating cell mitosis, chromatin interactions and DNA repair. It is observed to be over-expressed in various cancer patient tissues like malignant melanoma and colorectal cancer tissues. Knockdown of NTMT1 in cancer cells causes cell mitotic defects and enhances sensitivity to DNA damaging chemotherapeutics. […] These critical cellular processes in which NTMT1 is implicated, coupled with emerging links to cellular dysfunction, strengthen the inference that NTMT1 is a compelling novel anticancer target. Progress have been made in understanding the molecular properties of NTMT1 and the biological consequences of protein alpha-N-terminal methylation, but there are no specific small molecule probes available for NTMT1 to fully characterize its MTase activity. To address this unmet need, a panel of assay is created and established to enable quantitative high-throughput screening (qHTS) for novel, potent, and selective small molecule NTMT1 inhibitors. Two orthogonal qHTS that use different reagents (ThioGlo vs. MTaseGlo) are developed for primary robotic screening against the NCATS chemical library of more than 400,000 small molecules. Identified inhibitors are reacquired, validated, and further characterized.
MTaseGlo Assay is a luminescence screen that measure the activity of methyltransferases based on the reaction product S-adenosyl homocysteine (SAH). The substrate SAM is converted to SAH upon enzyme activation. MTase-Glo reagent and detection solution convert SAH to ATP and measure the light from the luciferase reaction.
Materials: NTMT1 enzyme, substrate SPKRIA, control peptide RCC1-6 is provided by the Huang laboratory.
SEQUENCE No. (e.g., 1, 2, 3, etc.); […] (e.g., Cells, Incubation, Reagent, etc.); VALUE; DESCRIPTION
1; Enzyme; 3 uL; Dispense enzyme mixture (final concentrations of 125 nM NTMT1 and 100 uM SAM) into Greiner 1536-well white / solid bottom assay plate (Greiner Bio One, Monroe, NC).
2; Compounds; 23 nL; Compounds and controls were transferred via a Kalypsys Pin Tool (Wako USA) equipped with a 1536-slotted pin array (Wako Automation, Richmond, VA)
3; Incubation; 15 min; Incubate at room temperature
4; Substrate; 1 uL; Dispense 1 uL of substrate at final concentration of 1 uM. Buffer solution was dispensed in control wells. The assay plate was covered with metal lids.
5; Incubation; 30 min; Incubate at room temperature, protected from lights.
6; Reagent; 1 uL; Dispensed 5x MTase-Glo detection reagent (R) into the assay plate. The plate was covered with metal lids.
7; Incubation; 30 min; Incubate the assay plates at room temperature in the dark to allow for SAH to be converted to ADP.
8; Reagent; 5 uL; Dispense 5 uL of 1x MTase-Glo Detection Solution (R) to allow for ADP to be converted to ATP which was then detected with a luciferase reaction.
9; Centrifuge; 15 sec; Centrifuge the assay plate for 15 seconds at 1000 RPM.
10; Incubation; 30 min; Assay plates were incubation at room temperature in the dark.
11; Detection; Luminescence; Plates were read on ViewLux detector (PerkinElmer). Data were normalized to no-enzyme (0% activity) and no-inhibitor (DMSO; 100%) controls, and the resulting percent inhibition data were fitted to a 4-parameter Hill equation using GraphPad Prism.
Potency means the concentration at half of the fitted maximal effect.

| SMILES | activity change, negative = inhibition | Potency |
| --- | --- | --- |
| Cc1[nH]c(/C=C2\C(=O)Nc3ccc(S(=O)(=O)Cc4c(Cl)cccc4Cl)cc32)c(C)c1C(=O)N1CCC[C@@H]1CN1CCCC1 | – | 11.2 µM (active) |
| O=C(NCc1nnc(C(=O)Nc2ccc(C(F)(F)F)cc2Cl)o1)c1ccccc1 | 2.02% (inactive) | – |
| O=c1c2ccccc2nc2sc(Nc3ccc(Oc4ccccc4)cc3)nn12 | 6.69% (inactive) | – |
| Cc1ccc(C(=O)Nc2cccc(C(F)(F)F)c2)cc1Nc1nc(-c2cccnc2)nc2c1cnn2C | – | inactive and 21.5 µM (active) |
| CC(C)C(=O)Nc1nc2c(s1)CC(C(C)(C)C)CC2 (configuration not stated) | – | 79.4 µM (active) |
| O=C(NCc1ccc(Cl)c(Cl)c1)Nc1nnc(-c2ccncc2)s1 | -20.2% (inactive) | – |
| O=C1CCCC2=C1C(c1[nH]ncc1Cl)N=C(Nc1nc3ccc(F)cc3o1)N2 (configuration not stated) | 2.12% (inactive) | – |
| COc1ccc(CC(=O)Nc2ccc(-c3nc4ccccc4s3)c(C)c2)cc1 | 1.27% (inactive) | – |
| COc1ccc(C2Nc3ccccc3C(=O)N2Cc2cccs2)cc1COc1c(C)cccc1C (configuration not stated) | 9.71% (inactive) | – |
| CN1CCOc2cc(S(=O)(=O)N3CCN(S(=O)(=O)c4c(F)cccc4F)CC3)cnc21 | 15.4% (inactive) | – |
| CCN(CC)CCNC(=O)Cn1ncc2c3ccccc3n(Cc3ccccc3C)c2c1=O | – | 89.1 µM (active) |
| Cc1c(Cl)cccc1NC(=O)N1CCN(C(=O)c2nsc3ccccc23)CC1 | 4.51% (inactive) | – |
| COc1ccc(C2Nc3cccc(OC)c3C(=O)N2Cc2ccccc2)cc1COc1ccc(NC(C)=O)cc1 (configuration not stated) | 15.3% (inactive) | – |
| COc1ccc(-c2cncc(NC(=O)c3cccs3)c2)cc1OC | -13% (inactive) | – |
| Cc1ccc(OCCn2c(CCNC(=O)Cc3cccc4ccccc34)nc3ccccc32)cc1 | -12.6% (inactive) | – |
| Cc1cccc(C2N=C(Nc3nc4ccccc4o3)NC3=C2C(=O)CCC3)c1 (configuration not stated) | 15.6% (inactive) | – |
| CCCN(CCC)CCCNC(=O)Cn1ncc2c3ccccc3n(Cc3ccccc3)c2c1=O | -15.4% (inactive) | – |
| O=C(CSc1ncc(CO)n1Cc1ccc(F)cc1)NCc1ccco1 | -0.0712% (inactive) | – |
| COc1ccc(C2=Nn3c(nnc3-c3ccccc3F)SC2)cc1OC | 8.76% (inactive) | – |
| N#CSc1cc(SC#N)c(N)nc1N | – | 7.8 µM (active) |
| Cc1cc(C)cc(OC(C)C(=O)Nc2nc3c(s2)CCCC3)c1 (configuration not stated) | 5.1% (inactive) | – |
| CC(C)(C)C1CCc2c(sc(NC(=O)c3ccccc3F)c2C(=O)N2CCCCC2)C1 (configuration not stated) | -4.14% (inactive) | – |
| Cc1cccc(N2CCN(c3ccc(C(=O)O)cc3NC(=O)c3ccccc3F)CC2C)c1 (configuration not stated) | – | 70.8 µM (active) |
| Cc1ccc(Cn2ncc3c4sc(C)cc4n(C)c3c2=O)c(C)c1 | 11.8% [at 57.5 µM] (inactive) | – |

| SMILES | activity change, negative = inhibition | Potency |
| --- | --- | --- |
| COc1cccc(C(=O)Nc2ccc3oc(-c4ccc5ccccc5c4)nc3c2)c1 | 9.92% (inactive) | – |
| CCOC(=O)C1CCN(C(=O)C(C)(C)NC(=O)Nc2ccc(F)c(F)c2)CC1 | 15.5% (inactive) | – |
| Cc1ccc(C)c(N2CCN(CCCNC(=O)Nc3ccc(Cl)cc3)CC2)c1 | -18.2% (inactive) | – |
| CCCn1c(C)nc2c(NCCCCN(CC)CC)nc(C)nc21 | 0.827% (inactive) | – |
| O=C(Nc1ccc(S(=O)(=O)N2CCC(c3nc4ccccc4s3)CC2)cc1)c1ccccc1F | 7.07% (inactive) | – |
| Cc1cc(C)n2ncc(C(=O)N3CCCC3)c2n1 | 15.8% (inactive) | – |
| O=C(O[C@@H]1Cc2c(O)cc(O)cc2O[C@H]1c1cc(O)c(O)c(O)c1)c1cc(O)c(O)c(O)c1 | – | 44.7 µM (active) |
| O=S(=O)(NCC1CN(S(=O)(=O)c2ccc3c(c2)OCCO3)C1)c1c(F)cccc1F | 3.97% (inactive) | – |
| Cc1cc2c(s1)c1cnn(Cc3cc(F)c(Cl)cc3Cl)c(=O)c1n2C | 3.59% [at 57.5 µM] (inactive) | – |
| C=C1C[C@@H]2CC[C@@]34C[C@H]5O[C@H]6[C@@H](O3)[C@H]3O[C@H](CC[C@@H]3O[C@H]6[C@H]5O4)CC(=O)C[C@@H]3[C@@H](OC)[C@@H](C[C@H](O)CN)O[C@H]3C[C@H]3O[C@@H](CC[C@@H]1O2)C[C@@H](C)C3=C | 19.2% [at 29.8 µM] (inactive) | – |
| CNc1oc(-c2cccc(Cl)c2Cl)nc1C#N | -4.37% (inactive) | – |
| CN(CC(F)(F)F)c1nc(NCc2ccc(-c3cccnc3)cc2)c2ccccc2n1 | 25.3% (inactive) | – |
| O=S(=O)(c1ccc2c(c1)OCCO2)N1CCN(S(=O)(=O)c2cc(F)ccc2F)CC1 | 0.151% (inactive) | – |
| Cc1cc(C)n2ncc(C(=O)Nc3ccc4c(c3)OCCO4)c2n1 | -7.68% (inactive) | – |
| CN1CC[C@H](c2c(O)cc(O)c3c(=O)cc(-c4ccccc4Cl)oc23)[C@H](O)C1 | – | 31.6 µM (active) |
| CC(C)(O)c1ccccc1CC[C@H](SCC1(CC(=O)O)CC1)c1cccc(/C=C/c2ccc3ccc(Cl)cc3n2)c1 | 1.1% (inactive) | – |
| O=C(Cc1ccccc1)Nc1sc2c(c1C(=O)Nc1ccc(Br)cc1)CCC2 | 12.1% (inactive) | – |
| O=C(Nc1nnc(-c2ccncc2)s1)Nc1cc(C(F)(F)F)ccc1F | 4.26% (inactive) | – |
| O=C(OC/C=C/CSc1nnc(-c2cccc3ccccc23)o1)c1ccc(F)cc1 | 10.4% (inactive) | – |
| CCOc1ccc(NC(=O)c2c(NCc3cccc(OC)c3OC)sc3c2CCC3)cc1 | -2% (inactive) | – |
| Cc1ccc(S(=O)(=O)Nc2ccccc2C(=O)Nc2ncc(-c3ccccc3)s2)cc1 | 19.6% (inactive) | – |
| NC(=O)C1CCN(c2nc(-c3cccc(F)c3)cs2)CC1 | -0.0933% (inactive) | – |
| Cc1ccc2nc3sc(C(=O)NCCc4cccnc4)cc3cc2c1 | 1.58% [at 57.5 µM] (inactive) | – |
